Reference: PubChem BioAssay (Tox21)
Results filed as inconclusive are left out. Active and inactive are the calls of the source. Unless noted, calls come from the whole dose curve; as a rule, active = well fitted curve in the direction sought with a large enough effect in the repeat runs; inconclusive = weak or mixed curves; inactive = no such curve, though single readings can be large; an effect the other way counts as inactive or inconclusive.

Assays:
[1] = qHTS assay for small molecules that induce genotoxicity in human embryonic kidney cells expressing luciferase-tagged ATAD5 (AID 651632); note: nearly all actives have a fitted effect of over 15% in size
Procedure, shortened: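 Increased luciferase signal from ATAD5-tagged reporter cells indicates DNA-damage-driven ATAD5 induction. HEK293T cells are treated for 16 hr at 37C before detection with Amplite.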

[2] = qHTS assay for small molecule agonists of the p53 signaling pathway - cell viability (AID 651633; calls by dose curve;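 note: p53RE-bla HCT reporter cells with a stable beta-lactamase p53 reporter; series mostly up to about 83 µM; nearly all actives have a fitted effect of over 30% in size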)
Procedure, shortened: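 p53RE-bla cells, seeded at 4,000 per well and rested 5 h at 37 C/5% CO2, received compounds in DMSO for 16 h at 37 C. CellTiter-Glo was then added, and luminescence was read after 30 min at room temperature to gauge cytotoxicity.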

[3] = qHTS assay for small molecules that induce genotoxicity in human embryonic kidney cells expressing luciferase-tagged ATAD5 - cell viability (AID 651634; calls by dose curve; note: nearly all actives have a fitted effect of over 25% in size)
Procedure, shortened: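 Cytotoxicity counterscreen in HEK293T cells bearing an ATAD5-luciferase reporter: live-cell protease activity measured by CellTiter-Fluor fluorescence after 15.5 hr compound exposure.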

[4] = qHTS assay for small molecule disruptors of the mitochondrial membrane potential - cell viability (AID 720634; calls by dose curve;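 note: human HepG2 liver cancer cells; series mostly up to about 83 µM; nearly all actives have a fitted effect of over 20% in size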)
Procedure, shortened: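 After overnight attachment at 37 C, HepG2 cells received compound or DMSO vehicle for 1 hr. Viability is then taken from ATP-driven luminescence following a 30 min room-temperature CellTiter-Glo step.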

[5] = qHTS assay to test for compound auto fluorescence at 590 nm (red) in HepG2 cells (AID 720674)
Procedure, shortened: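 Intrinsic compound fluorescence in the red window (Ex/Em 540/590 nm) is measured in attached HepG2 cells exposed for 1 hr, DMSO vehicle as baseline, benchmarked to Rose Bengal sodium.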

[6] = qHTS assay to test for compound auto fluorescence at 460 nm (blue) in HEK293 cells (AID 720678)
Procedure, shortened: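 Cells were seeded and left to adhere for 4-5 hr at 37C. Compounds were then pin-transferred. After an overnight incubation at 37C under 5% CO2, intrinsic fluorescence at 405/460 nm was measured and referenced to triamterene.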

[7] = qHTS assay to test for compound auto fluorescence at 590 nm (red) in HEK293 cells (AID 720679)
Procedure, shortened: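 Each well held 2,000 HEK293 cells in medium containing 10% dialyzed FBS. Following 4-5 hr attachment at 37C, 23 nL test compound or DMSO was added; plates sat overnight, and red fluorescence (540/590nm) was recorded.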

[8] = qHTS assay to test for compound auto fluorescence at 535 nm (green) in HEK293 cells (AID 720680)
[9] = qHTS assay to test for compound auto fluorescence at 535 nm (green) in HEK293 cell free culture (AID 720682)
Procedure, shortened: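 Measurement is a direct plate read of green fluorescence (485 nm in, 535 nm out) after compound addition to serum-supplemented DMEM lacking cells, with fluorescein used to express intensities.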

[10] = qHTS assay to test for compound auto fluorescence at 590 nm (red) in HEK293 cell free culture (AID 720683)
Procedure, shortened: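 Tox21 10K library compounds were pinned into cell-free DMEM with 10% FBS and fluorescence was read at excitation 540 nm. Activity is expressed as Rose Bengal sodium equivalency.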

[11] = qHTS assay to test for compound auto fluorescence at 590 nm (red) in HepG2 cell free culture (AID 720684)
Procedure, shortened: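 Measured in medium alone (MEM containing 10% FBS) following pintool addition of compound; emission at 590 nm with 540 nm excitation, referenced to Rose Bengal sodium.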

[12] = qHTS assay to test for compound auto fluorescence at 460 nm (blue) in HepG2 cell free culture (AID 720685)
Procedure, shortened: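 Compound (23 nL) or DMSO pinned into cell-free MEM with 10% FBS; blue fluorescence read at 405/460 nm excitation/emission, expressed as auto-fluorescence equivalency to triamterene.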

[13] = qHTS assay to test for compound auto fluorescence at 535 nm (green) in HepG2 cell free culture (AID 720686)
[14] = qHTS assay to test for compound auto fluorescence at 460 nm (blue) in HepG2 cells (AID 720687)
Procedure, shortened: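 Cells (2,000/well in MEM with 10% FBS) attached overnight at 37 C, then were exposed to compound or DMSO for 1 hr at 37 C, 5% CO2. Fluorescence read at Ex/Em 405/460 nm, expressed as triamterene-equivalent signal.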

[15] = qHTS assay to test for compound auto fluorescence at 460 nm (blue) in HEK293 cell free culture (AID 720681)
Procedure, shortened: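 Test compounds were pinned into cell-free culture medium (DMEM with 10% FBS) and fluorescence was read directly at Ex/Em 405/460 nm. Signals were expressed as fluorescence equivalents of triamterene, with DMSO vehicle as control.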

[16] = biological target: Glucocorticoid receptor (Homo sapiens) (UniProt P04150); experiment: qHTS assay to identify small molecule agonists of the glucocorticoid receptor (GR) signaling pathway (AID 720691; active = well fitted activation curve with a large enough effect in the signal ratio in the repeat runs, not every such curve was filed as active; the % refers to the signal ratio)
Chain of Glucocorticoid receptor (Homo sapiens) (P04150 whole entry, looked up): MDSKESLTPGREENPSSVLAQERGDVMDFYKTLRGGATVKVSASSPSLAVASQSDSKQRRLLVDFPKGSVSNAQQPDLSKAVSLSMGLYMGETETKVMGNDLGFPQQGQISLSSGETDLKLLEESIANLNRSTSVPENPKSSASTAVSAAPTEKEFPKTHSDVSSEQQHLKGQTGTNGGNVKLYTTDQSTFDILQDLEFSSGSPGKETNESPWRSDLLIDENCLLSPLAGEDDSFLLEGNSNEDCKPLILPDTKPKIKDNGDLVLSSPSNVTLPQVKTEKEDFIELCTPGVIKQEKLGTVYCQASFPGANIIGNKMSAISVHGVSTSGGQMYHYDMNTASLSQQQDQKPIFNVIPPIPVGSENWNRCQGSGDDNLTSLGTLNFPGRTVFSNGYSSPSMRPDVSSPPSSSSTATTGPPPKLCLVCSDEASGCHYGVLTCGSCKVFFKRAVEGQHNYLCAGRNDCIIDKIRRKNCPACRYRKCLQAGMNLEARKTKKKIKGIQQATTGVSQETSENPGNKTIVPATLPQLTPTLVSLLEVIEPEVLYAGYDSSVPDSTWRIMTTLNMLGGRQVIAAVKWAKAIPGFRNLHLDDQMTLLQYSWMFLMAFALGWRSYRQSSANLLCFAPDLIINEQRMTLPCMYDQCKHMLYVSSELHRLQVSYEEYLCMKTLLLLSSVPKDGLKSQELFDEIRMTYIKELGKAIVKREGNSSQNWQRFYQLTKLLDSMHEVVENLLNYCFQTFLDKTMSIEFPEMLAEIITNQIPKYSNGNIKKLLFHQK
Procedure, shortened: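 Agonist mode in a HeLa line carrying a GRE-controlled beta-lactamase reporter. Compounds act for 18 h at 37 C before a 2 h room-temperature FRET substrate step and fluorescence reading.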

[17] = biological target: Glucocorticoid receptor (Homo sapiens) (UniProt P04150); experiment: qHTS assay to identify small molecule antagonists of the glucocorticoid receptor (GR) signaling pathway (AID 720692; active = well fitted inhibition curve with a large enough effect in the signal ratio in the repeat runs, not every such curve was filed as active; the % refers to the signal ratio)
Procedure, shortened: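 Cells plated, rested 4 h at 37 C/5% CO2; compounds in DMSO pin-transferred; dexamethasone added to 5 nM final; 18 h at 37 C; B/G FRET substrate added, 2 h room temperature; fluorescence measured.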

[18] = qHTS assay to test for compound auto fluorescence at 535 nm (green) in HepG2 cells (AID 720675)
[19] = qHTS assay for small molecule disruptors of the mitochondrial membrane potential (AID 720635)
Procedure, shortened: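 HepG2 cells (2,000/well) attached overnight at 37C, then took compound for 1 hr at 37C, 5% CO2. Mito-MPS dye was added for 30 min; fluorescence was read at 490/535 nm (monomers) and 540/590 nm (aggregates).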

Measured: Potency

O=C=NCC1CCCC(CN=C=O)C1 (centres undefined)
not listed: [15] | [16] | [17] | [18] | [19]
inactive: all other assays above

CC(C)C1OCCN1CCOC(=O)NCCCCCCNC(=O)OCCN1CCOC1C(C)C (centres undefined)
not listed: [13] | [18] | [19]
inactive: all other assays above

CC(O)CC(C)O (centres undefined)
not listed: [16] | [19]
inactive: all other assays above

C/C=C(\C)C(C)=O
not listed: [4] | [12] | [19]
inactive: all other assays above

Cc1ccc(N)cc1S(=O)(=O)O
not listed: [19]
inactive: all other assays above

CCC(C)OC(C)CC (centres undefined)
not listed: [9] | [16]
inactive: all other assays above

Fc1ccccc1
not listed: [9] | [19]
inactive: all other assays above

CC1CC(=O)CC(C)(C)C1 (centres undefined)
not listed: [12] | [18] | [19]
inactive: all other assays above

CCCC(=O)OCCC(C)CCC=C(C)C (centres undefined)
not listed: [4] | [13] | [15] | [16] | [17]
inactive: all other assays above

CC(C)CO
not listed: [3]
inactive: all other assays above

O=Cc1ccccc1Cl
not listed: [9] | [18]
inactive: all other assays above

Cc1c(C(=O)c2c[nH]n(C)c2=O)ccc(S(C)(=O)=O)c1C1=NOCC1
not listed: [4] | [12] | [13] | [17] | [19]
inactive: all other assays above

CN1C[C@@H]2C[C@H]1CN2c1cc2c(cc1F)c(=O)c(C(=O)O)cn2C1CC1
not listed: [4] | [9] | [12] | [13] | [16] | [17] | [19]
inactive: all other assays above

CC(C)(CO)C(O)C(=O)NCCCO (centres undefined)
not listed: [4] | [5] | [16] | [17]
inactive: all other assays above

O=C(O)CNC(=O)CNC(=O)CNC(=O)CSC(=O)c1ccccc1
not listed: [16]
inactive: all other assays above

COc1cc2c(cc1OC)C(=O)C(CC1CCN(Cc3ccccc3)CC1)C2 (centres undefined)
not listed: [9] | [16] | [17]
inactive: all other assays above

CCNC(=O)NCc1cccc(Cl)c1
not listed: [4] | [5] | [10] | [16] | [17]
inactive: all other assays above
